Whole data set: some 33,000 sequences, median “E-score (-0.5 to 0.5)” near -0.053, cut for the highest 2% near 0.37. For the sample, the highest values were picked, then their nearest neighbours and some sequences at random.

The target of this assay is Hap1 (UniProt P0CE41). Nature of the assay: PBM E-score (8-mer binding enrichment) (E-score (-0.5 to 0.5)); higher = stronger / more preferred TF binding. The settings on record: protein concentration: 200 nM; construct: GST-DNA-binding domain. The gist of the method: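 Universal all-10-mer Agilent arrays, double-stranded by primer extension on fresh or once-stripped slides, were probed with about 100-200 nM GST-tagged yeast transcription factors made by PURExpress. Fluorescent anti-GST detected bound protein, and masliner normalised the scans. E-scores from the Universal PBM Analysis Suite were given to each ungapped eight-base word pooled with its reverse complement.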
Chain of UniProt P0CE41 (P0CE41 whole entry, the tested form may be a part): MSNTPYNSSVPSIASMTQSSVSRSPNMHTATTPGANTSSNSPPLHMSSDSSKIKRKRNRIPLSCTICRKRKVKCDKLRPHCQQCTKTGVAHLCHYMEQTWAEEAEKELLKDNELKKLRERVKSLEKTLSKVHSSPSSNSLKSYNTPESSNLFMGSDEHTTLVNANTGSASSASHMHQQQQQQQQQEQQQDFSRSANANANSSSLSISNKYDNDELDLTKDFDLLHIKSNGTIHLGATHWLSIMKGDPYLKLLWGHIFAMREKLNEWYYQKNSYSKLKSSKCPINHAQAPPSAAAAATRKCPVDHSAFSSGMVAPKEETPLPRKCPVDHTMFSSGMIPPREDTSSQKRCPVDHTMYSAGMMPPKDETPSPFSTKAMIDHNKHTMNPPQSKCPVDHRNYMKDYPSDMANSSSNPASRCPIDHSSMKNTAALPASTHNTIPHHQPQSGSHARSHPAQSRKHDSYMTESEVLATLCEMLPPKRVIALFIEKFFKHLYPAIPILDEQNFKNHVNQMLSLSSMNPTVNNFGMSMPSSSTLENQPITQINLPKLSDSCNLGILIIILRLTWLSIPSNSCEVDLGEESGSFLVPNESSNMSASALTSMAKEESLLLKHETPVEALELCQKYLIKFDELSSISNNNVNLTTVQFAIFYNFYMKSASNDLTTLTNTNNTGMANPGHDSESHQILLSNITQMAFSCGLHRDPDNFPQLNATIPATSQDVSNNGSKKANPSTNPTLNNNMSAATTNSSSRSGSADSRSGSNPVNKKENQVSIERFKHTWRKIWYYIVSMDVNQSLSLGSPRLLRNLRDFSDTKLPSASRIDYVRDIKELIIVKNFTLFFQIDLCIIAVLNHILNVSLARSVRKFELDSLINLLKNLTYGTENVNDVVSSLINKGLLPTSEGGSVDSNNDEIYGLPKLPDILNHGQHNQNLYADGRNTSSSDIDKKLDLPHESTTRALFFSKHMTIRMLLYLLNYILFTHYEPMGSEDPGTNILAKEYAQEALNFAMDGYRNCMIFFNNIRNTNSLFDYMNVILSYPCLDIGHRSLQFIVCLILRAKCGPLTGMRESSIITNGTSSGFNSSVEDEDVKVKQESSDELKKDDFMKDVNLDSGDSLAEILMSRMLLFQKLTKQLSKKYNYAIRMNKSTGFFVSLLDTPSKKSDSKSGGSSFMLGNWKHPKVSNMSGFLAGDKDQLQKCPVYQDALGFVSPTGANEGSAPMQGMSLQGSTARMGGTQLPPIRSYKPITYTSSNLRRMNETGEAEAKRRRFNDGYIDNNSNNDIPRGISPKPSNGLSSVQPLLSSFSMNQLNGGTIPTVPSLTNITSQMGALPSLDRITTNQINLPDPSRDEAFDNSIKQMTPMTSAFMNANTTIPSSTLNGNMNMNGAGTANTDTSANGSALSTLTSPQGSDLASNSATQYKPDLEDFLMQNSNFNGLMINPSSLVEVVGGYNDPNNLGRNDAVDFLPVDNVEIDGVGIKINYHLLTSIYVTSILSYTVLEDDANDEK
With TATTGCGA, the “PBM E-score” value is 0.0517. Then ACTAGTTC, with -0.0373; and CTAACGGC, with 0.184. Regarding CCGCGGAA, the “PBM E-score” value turned out to be 0.317. For the sequence CACCGCAC, the “PBM E-score” value is 0.0364. In the case of CCTCTTTA, the “PBM E-score” value amounted to -0.303.

Turning to ATCCCGGA, the “PBM E-score” value is 0.36. Turning to CGGGGATA, the “PBM E-score” value came out at 0.475. Then GCAGCGGC, with -0.00312.

In the case of ACCGCCGG, the “PBM E-score” value came to 0.365. Then AGGAGTAG, with -0.195. Then CTCCAGCA, with -0.241; and CCGCCGAA, with 0.38; and AGTCGTAA, with 0.00615. As for TGGAGAAA, the “PBM E-score” value amounted to -0.0481.

For the sequence AGCGAACT, the “PBM E-score” value was -0.137.

In the case of GGGCTATA, the “PBM E-score” value amounted to -0.0464. Then AGCCGGCC, with 0.354; and TAACCCGA, with 0.355; and CAGTTTGG, with -0.204. Then CAGTTGAG, with -0.225; and GAGACCGC, with 0.0393; and AGCCGGCG, with 0.352. Then CCAGGCCC, with -0.0511; and AGCGGCGG, with 0.291. For the sequence CGCGCGAC, the “PBM E-score” value turned out to be 0.2. Consider AAAACCGC, for which the “PBM E-score” value stood at 0.109. Regarding CTATCGAG, the “PBM E-score” value was -0.0625.

For CGGACCAC, the “PBM E-score” value stood at 0.279. Regarding GGGACGAC, the “PBM E-score” value amounted to -0.117. For AACACCGG, the “PBM E-score” value is 0.409. In the case of AACCGGTG, the “PBM E-score” value came out at 0.329. ATGCCTTG: the “PBM E-score” value was -0.2. Then GACCGGAA, with 0.361. For AATTCCAT, the “PBM E-score” value came out at 0.0073. For GGGGCGTA, the “PBM E-score” value was 0.00742. Turning to GCGCCCGC, the “PBM E-score” value came out at 0.0873. For AGACGGCA, the “PBM E-score” value came to -0.0262. Then CGAGCGGA, with 0.37. Then ATCCGGGA, with 0.239; and CCGGAGCA, with 0.418.

Take AGGTTTTA: the “PBM E-score” value worked out at 0.0786. As for CCGAAATA, the “PBM E-score” value worked out at 0.351. Then CGCGCCGC, with 0.228. As to GGGAAACA, the “PBM E-score” value amounted to 0.112. For the sequence CCGGTAAG, the “PBM E-score” value was found to be 0.391.

GGTCGGAC: the “PBM E-score” value is 0.342.

Regarding CGCTACGA, the “PBM E-score” value stood at 0.111. As for TAGGACCA, the “PBM E-score” value came out at -0.0211.

For ATTCCGTA, the “PBM E-score” value was 0.259.

ATCCGACA: the “PBM E-score” value is 0.305. Then CCAATCTC, with 0.00791; and AGTTGCGG, with 0.153; and AGGCTATA, with -0.157.

Consider ACTCGGAT, for which the “PBM E-score” value is 0.311. Then AATCCGGT, with 0.418; and TACGCCTA, with -0.258; and ACGGCCGC, with 0.228.

With CTTCGGAC, the “PBM E-score” value was 0.406.

As for CGGTTCTA, the “PBM E-score” value worked out at 0.276.

Take ACCGGAAT: the “PBM E-score” value was 0.36. For the sequence GGACCGCA, the “PBM E-score” value worked out at 0.186. For CCGGACCG, the “PBM E-score” value worked out at 0.431. Consider GTCTCCGA, for which the “PBM E-score” value is 0.332. Then AGGTCCCA, with -0.174. Then CCGGAGCG, with 0.359; and AATCCCCC, with 0.133. Regarding ATATCGTC, the “PBM E-score” value came out at 0.0615. Then ATTGGTGA, with -0.281. Then CGGCGGAA, with 0.396; and CAGTTCGA, with -0.156; and CCGGAGAG, with 0.354. Then CATCGGGA, with 0.223. For CCCAGAGA, the “PBM E-score” value was -0.226. In the case of AATATCGG, the “PBM E-score” value worked out at 0.443.

ATCCGGTA: the “PBM E-score” value was 0.357. AGTAGCCC: the “PBM E-score” value amounted to 0.0495.

As to AACCCGGT, the “PBM E-score” value was 0.365.

Consider GGCTGCTA, for which the “PBM E-score” value is -0.0615. In the case of ATGTCCTG, the “PBM E-score” value worked out at 0.00518.

On to ATCGCCCA, for which the “PBM E-score” value was -0.0821. Then ACATTTAA, with -0.0555.

In the case of TCTCCGAA, the “PBM E-score” value worked out at 0.429. Then GGTAAATA, with 0.0374; and AGGCCGAC, with 0.32; and CGCCGGCG, with 0.422. On to GGGATCTA, for which the “PBM E-score” value is 0.134. Regarding CCTCCGAA, the “PBM E-score” value was determined as 0.334. Then ACGACCGG, with 0.292; and ATCTATCG, with 0.268; and GTGCCGGA, with 0.406. Then ATACTGAG, with -0.143. Turning to GCACTCGC, the “PBM E-score” value was -0.0299. Then GGCCGGTA, with 0.344.

Consider GCATCTTA, for which the “PBM E-score” value came to -0.0356. Then GGGATACC, with 0.196; and AAATTCTA, with -0.166; and AACCGGCC, with 0.344. Turning to CTCCGAAA, the “PBM E-score” value came out at 0.41.

As for CCACTTTA, the “PBM E-score” value was -0.00297. Then GCCGGCAC, with 0.327. Then CCGATACA, with 0.43; and ACCGGATC, with 0.296; and CCCGAGCG, with 0.354. Then TCCGCCGA, with 0.425. For GGATTTAC, the “PBM E-score” value was 0.415. Take ATCGCCGA: the “PBM E-score” value turned out to be 0.445.

As for GCGTTGCA, the “PBM E-score” value is 0.0308. As for GTCGCGAC, the “PBM E-score” value was 0.244. Then AGGTTGGC, with 0.00268.

Regarding CCGGATAA, the “PBM E-score” value amounted to 0.435. Then GGGACTTA, with 0.0397. Then ACCAGAGT, with -0.222; and CAGCGGAA, with 0.139; and AGCTCGGC, with 0.354. On to CGCCGTTA, for which the “PBM E-score” value is 0.291. For ACCGGATA, the “PBM E-score” value was 0.359.

Source of the values: the supplement of paper PMC3334620.
